Test results: ChEMBL document CHEMBL1961873, “Compounds: GSK PKIS; Assays: Nanosyn kinase panel” (2012)

Columns and labels:
[1] = molecular target: Calcium/calmodulin-dependent protein kinase type II subunit alpha (Homo sapiens) (UniProt Q9UQM7); conditions: at 1 µM;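 also: reported value is a mean percent inhibition of CAMK2A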
[2] = molecular target: Calcium/calmodulin-dependent protein kinase type II subunit delta (Homo sapiens) (UniProt Q13557); conditions: at 0.1 µM
[3] = molecular target: Calcium/calmodulin-dependent protein kinase type II subunit delta (Homo sapiens) (UniProt Q13557); conditions: at 1 µM
[4] = molecular target: T1, Calcium/calmodulin-dependent protein kinase type IV (Homo sapiens) (UniProt Q16566); conditions: at 0.1 µM
T1 sequence (whole entry): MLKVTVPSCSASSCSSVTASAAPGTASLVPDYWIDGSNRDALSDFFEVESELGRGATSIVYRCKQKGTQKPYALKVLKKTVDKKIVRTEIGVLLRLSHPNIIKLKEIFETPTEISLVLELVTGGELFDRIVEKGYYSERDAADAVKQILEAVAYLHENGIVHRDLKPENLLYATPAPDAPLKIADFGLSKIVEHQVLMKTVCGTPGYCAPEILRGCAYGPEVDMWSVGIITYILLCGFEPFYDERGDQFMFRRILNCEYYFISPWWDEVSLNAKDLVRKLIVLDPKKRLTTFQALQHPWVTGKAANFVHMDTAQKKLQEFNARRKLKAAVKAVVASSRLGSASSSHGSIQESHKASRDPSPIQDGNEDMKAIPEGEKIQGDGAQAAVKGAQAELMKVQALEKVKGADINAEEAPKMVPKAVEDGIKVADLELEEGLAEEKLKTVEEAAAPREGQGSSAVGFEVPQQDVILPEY

[5] = molecular target: T1, Calcium/calmodulin-dependent protein kinase type IV (Homo sapiens); conditions: at 1 µM
[6] = molecular target: T2, Serine/threonine-protein kinase Chk1 (Homo sapiens) (UniProt O14757); conditions: at 0.1 µM
T2 sequence (whole entry): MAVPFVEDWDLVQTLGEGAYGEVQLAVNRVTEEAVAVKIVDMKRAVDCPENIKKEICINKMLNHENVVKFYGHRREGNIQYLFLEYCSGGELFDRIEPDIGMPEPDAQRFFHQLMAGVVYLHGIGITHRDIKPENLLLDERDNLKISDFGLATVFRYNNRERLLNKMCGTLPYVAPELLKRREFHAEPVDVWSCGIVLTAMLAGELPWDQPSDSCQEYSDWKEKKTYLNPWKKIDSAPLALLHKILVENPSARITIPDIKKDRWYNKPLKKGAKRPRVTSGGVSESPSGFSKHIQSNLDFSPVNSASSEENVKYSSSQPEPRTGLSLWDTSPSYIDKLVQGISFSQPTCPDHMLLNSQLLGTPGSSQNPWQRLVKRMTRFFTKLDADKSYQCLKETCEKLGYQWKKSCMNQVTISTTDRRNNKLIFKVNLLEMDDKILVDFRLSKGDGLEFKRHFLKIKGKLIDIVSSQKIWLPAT

[7] = molecular target: T2, Serine/threonine-protein kinase Chk1 (Homo sapiens); conditions: at 1 µM
[8] = molecular target: Serine/threonine-protein kinase Chk2 (Homo sapiens) (UniProt O96017); conditions: at 0.1 µM
Chain of Serine/threonine-protein kinase Chk2 (Homo sapiens) (O96017 whole entry): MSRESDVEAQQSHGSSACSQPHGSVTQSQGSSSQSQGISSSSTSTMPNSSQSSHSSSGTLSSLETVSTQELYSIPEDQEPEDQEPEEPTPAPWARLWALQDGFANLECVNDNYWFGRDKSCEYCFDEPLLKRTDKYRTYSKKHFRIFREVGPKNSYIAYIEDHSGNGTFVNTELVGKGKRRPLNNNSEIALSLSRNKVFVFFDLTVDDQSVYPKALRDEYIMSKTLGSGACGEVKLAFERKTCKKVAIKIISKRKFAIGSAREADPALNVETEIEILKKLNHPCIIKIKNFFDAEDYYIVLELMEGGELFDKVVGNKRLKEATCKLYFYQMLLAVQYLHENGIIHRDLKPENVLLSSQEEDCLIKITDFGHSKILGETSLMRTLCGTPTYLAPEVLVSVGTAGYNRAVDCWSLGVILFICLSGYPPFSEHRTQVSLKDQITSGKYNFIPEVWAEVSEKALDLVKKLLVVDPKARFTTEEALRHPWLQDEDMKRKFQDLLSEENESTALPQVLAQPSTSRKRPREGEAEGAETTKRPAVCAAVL

[9] = molecular target: Serine/threonine-protein kinase Chk2 (Homo sapiens) (UniProt O96017); conditions: at 1 µM
[10] = molecular target: Death-associated protein kinase 1 (Homo sapiens) (UniProt P53355); conditions: at 0.1 µM;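 also: reported figure is the mean inhibition of DAPK1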
Chain of Death-associated protein kinase 1 (Homo sapiens) (P53355 whole entry, looked up): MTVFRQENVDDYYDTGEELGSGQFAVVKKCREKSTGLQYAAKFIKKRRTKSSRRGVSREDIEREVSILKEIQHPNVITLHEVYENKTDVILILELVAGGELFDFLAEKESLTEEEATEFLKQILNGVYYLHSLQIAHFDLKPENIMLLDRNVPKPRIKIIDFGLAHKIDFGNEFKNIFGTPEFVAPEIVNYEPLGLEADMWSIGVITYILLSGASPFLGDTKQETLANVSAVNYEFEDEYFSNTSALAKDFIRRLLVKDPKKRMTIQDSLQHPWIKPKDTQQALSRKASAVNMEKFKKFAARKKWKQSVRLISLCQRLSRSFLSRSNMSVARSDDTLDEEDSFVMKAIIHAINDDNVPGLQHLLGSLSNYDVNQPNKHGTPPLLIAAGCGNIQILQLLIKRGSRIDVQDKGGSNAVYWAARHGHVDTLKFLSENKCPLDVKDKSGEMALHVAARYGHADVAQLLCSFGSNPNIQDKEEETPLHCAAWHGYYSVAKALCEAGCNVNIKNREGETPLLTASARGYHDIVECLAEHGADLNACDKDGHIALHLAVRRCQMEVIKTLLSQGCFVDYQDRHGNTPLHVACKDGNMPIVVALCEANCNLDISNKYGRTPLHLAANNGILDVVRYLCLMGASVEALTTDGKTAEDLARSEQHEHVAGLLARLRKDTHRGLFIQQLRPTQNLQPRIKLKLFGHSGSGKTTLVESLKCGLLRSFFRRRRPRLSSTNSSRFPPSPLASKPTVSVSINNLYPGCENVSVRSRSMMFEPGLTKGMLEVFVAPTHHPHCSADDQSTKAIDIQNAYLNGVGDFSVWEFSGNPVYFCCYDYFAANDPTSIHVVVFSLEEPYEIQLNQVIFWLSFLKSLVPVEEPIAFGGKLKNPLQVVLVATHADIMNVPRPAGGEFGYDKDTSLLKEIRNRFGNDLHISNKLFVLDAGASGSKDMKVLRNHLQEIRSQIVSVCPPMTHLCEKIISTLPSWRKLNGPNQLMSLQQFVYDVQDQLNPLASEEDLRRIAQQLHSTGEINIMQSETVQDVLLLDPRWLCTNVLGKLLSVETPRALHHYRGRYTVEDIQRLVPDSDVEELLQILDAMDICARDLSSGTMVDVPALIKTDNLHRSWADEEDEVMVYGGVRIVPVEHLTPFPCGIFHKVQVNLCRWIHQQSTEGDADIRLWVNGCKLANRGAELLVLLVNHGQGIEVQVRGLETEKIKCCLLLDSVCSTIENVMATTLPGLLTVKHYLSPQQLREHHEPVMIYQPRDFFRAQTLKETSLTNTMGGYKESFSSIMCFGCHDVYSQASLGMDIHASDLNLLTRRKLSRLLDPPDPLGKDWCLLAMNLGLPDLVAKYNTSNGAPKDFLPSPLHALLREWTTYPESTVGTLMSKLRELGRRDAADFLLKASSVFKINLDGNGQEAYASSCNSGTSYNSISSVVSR

Chain of Calcium/calmodulin-dependent protein kinase type II subunit delta (Homo sapiens) (Q13557 whole entry): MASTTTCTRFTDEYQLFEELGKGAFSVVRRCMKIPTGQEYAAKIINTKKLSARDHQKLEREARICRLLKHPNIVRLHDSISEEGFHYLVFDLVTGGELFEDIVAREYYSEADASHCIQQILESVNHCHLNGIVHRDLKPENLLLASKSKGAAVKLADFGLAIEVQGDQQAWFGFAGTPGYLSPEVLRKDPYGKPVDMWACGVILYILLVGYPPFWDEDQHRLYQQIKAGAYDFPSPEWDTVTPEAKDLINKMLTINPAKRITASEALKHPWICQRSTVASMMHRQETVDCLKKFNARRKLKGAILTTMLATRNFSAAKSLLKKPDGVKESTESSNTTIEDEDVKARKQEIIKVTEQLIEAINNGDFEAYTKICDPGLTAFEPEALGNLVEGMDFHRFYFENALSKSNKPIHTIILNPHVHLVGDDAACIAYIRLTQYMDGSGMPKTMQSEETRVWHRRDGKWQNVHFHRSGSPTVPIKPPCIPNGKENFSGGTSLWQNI
Chain of Calcium/calmodulin-dependent protein kinase type II subunit alpha (Homo sapiens) (Q9UQM7 whole entry): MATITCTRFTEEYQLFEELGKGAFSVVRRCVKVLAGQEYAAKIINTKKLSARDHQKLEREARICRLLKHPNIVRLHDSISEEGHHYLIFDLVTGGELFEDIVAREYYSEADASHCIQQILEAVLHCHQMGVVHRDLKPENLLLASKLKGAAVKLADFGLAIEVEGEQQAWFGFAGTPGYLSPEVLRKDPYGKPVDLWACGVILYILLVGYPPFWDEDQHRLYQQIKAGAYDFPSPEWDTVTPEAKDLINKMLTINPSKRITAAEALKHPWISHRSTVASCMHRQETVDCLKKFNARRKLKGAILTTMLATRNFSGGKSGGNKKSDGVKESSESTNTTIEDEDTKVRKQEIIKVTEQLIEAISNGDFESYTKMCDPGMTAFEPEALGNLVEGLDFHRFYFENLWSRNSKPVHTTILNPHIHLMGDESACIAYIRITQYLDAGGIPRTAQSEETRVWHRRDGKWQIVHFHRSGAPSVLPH

Row | Compound | inhibition [1] | inhibition [2] | inhibition [3] | inhibition [4] | inhibition [5] | inhibition [6] | inhibition [7] | inhibition [8] | inhibition [9] | inhibition [10]
1 | N#Cc1ccc(Oc2nccc(-c3c(-c4ccc(F)cc4)ncn3C3CCNCC3)n2)cc1 | 0.01% | 3.46% | 5.08% | -1.84% | 6.38% | 1.81% | -0.27% | 4.28% | 4.2% | 2.55%
2 | COc1cc(C)c(N(C)C(=O)CN(C)C)cc1Nc1nc(Nc2cccc(F)c2C(N)=O)c2cc[nH]c2n1 | 4.38% | 3.09% | 3.38% | 1.4% | 4.78% | -4.87% | -0.94% | 2.55% | 8.44% | 0.19%
3 | CCN(CC)Cc1ccc(Nc2nccc(-c3cnn4ncccc34)n2)cc1 | 4.21% | 3.84% | 14.3% | -0.37% | 0.34% | 1.29% | 11.6% | 2.5% | 7.56% | 2.68%
4 | CCc1nccc2c1nc(-c1nonc1N)n2CC | 2.34% | 2% | 3.76% | 2.07% | 1.55% | 1.61% | -3.41% | -1.09% | -0.94% | 0.87%
5 | CCc1ccc(Oc2nccc(-c3c(-c4ccc(F)cc4)ncn3C3CCNCC3)n2)cc1 | 5.86% | 4.44% | 7.05% | 2.89% | 5.14% | 4.54% | 6.62% | 3.02% | 5.66% | 4.58%
6 | CS(=O)(=O)CCNCc1cc(-c2cc3c(Nc4ccc(OCc5cccc(F)c5)c(Cl)c4)ncnc3s2)cs1 | 3.15% | 4.55% | 7.4% | -2.05% | 2.64% | 1.14% | 4.23% | 4.96% | 11.2% | 2.74%
7 | CN(c1ccc(NC(=O)Nc2c(Cl)cccc2Cl)cc1)c1ccnc(Nc2cccc(CS(C)(=O)=O)c2)n1 | 2.73% | 1.22% | -0.38% | -1.59% | -4.21% | 1.99% | 4.63% | 10.1% | 16.8% | 4.55%
8 | COc1ccc(-c2ccc3c(NC(=O)C4CC4)n[nH]c3n2)cc1 | 0.75% | 0.17% | 1.7% | -1.51% | -2.95% | 2.25% | 1.88% | 0.78% | 1.92% | 2.58%
9 | NC(=O)c1cc(-c2ccncc2)cc(-c2ccccc2)c1N | 3.97% | 4.41% | 4.63% | 0.2% | -0.82% | -1.87% | -2.65% | -1.34% | -0.01% | -2.69%
10 | COc1cc(Nc2ncc3c(C)nc(-c4cccc(C(F)(F)F)c4)n3n2)cc(OC)c1OC | 2% | 3.19% | 5.08% | -2% | -3.22% | 1.23% | 5.15% | 6.47% | 9.62% | -0.52%
11 | O=C(Nc1n[nH]c2cc(-c3cc(F)ccc3F)ccc12)C1CC1 | 2.68% | 3.1% | 25.3% | 1.86% | 1.99% | -0.4% | 1.41% | 2.67% | 3.25% | -0.82%
12 | CCC(=O)Nc1ccc(C)c(-c2ccc(C(=O)NCC3CC3)cc2)c1 | 1.21% | 2.68% | 4.75% | -0.67% | 2.05% | 0.06% | -0.8% | 3.52% | 5.57% | -0.61%
13 | COc1cc2ncn(-c3cc(OCc4ccccc4C(F)(F)F)c(C(C)=O)s3)c2cc1OC | 0.39% | 0.61% | 1.91% | -0.3% | -1.74% | 2.09% | 4.57% | 1.3% | 1.9% | 4.16%
14 | CCS(=O)(=O)c1ccc(OC)c(Nc2ncc(-c3cccc(-c4ccccc4F)c3)o2)c1 | 3.98% | 1.21% | 11.6% | 1.15% | 1.5% | 1.03% | 2.03% | -0.11% | -0.35% | -0.16%
15 | COc1cccc(-n2cnc3c(N/N=C/c4ccncc4)ncnc32)c1 | 1.18% | -1.07% | -1.61% | -2.88% | -5.3% | 0.34% | 0.31% | -0.94% | -0.32% | -0.67%
16 | Fc1ccc(-c2c(-c3ccncc3)nc3n2CCS3)cc1 | 0.88% | 1.78% | 2.01% | 1.18% | -0.25% | 0.42% | 2.88% | 1.49% | 0.52% | -0.64%
17 | NC(=O)c1cc(-c2ccc(F)cc2)cc(-c2ccncc2)c1N | 3.68% | 1.36% | 3.98% | 0.77% | 0.56% | 0.67% | 0.41% | 3% | 3.74% | 1.26%

Row | Compound | inhibition [1] | inhibition [2] | inhibition [3] | inhibition [4] | inhibition [5] | inhibition [6] | inhibition [7] | inhibition [8] | inhibition [9] | inhibition [10]
18 | O=C(Nc1ccc(Oc2ccc3[nH]c(NC(=O)c4ccccc4)nc3c2)cc1)Nc1cc(C(F)(F)F)ccc1F | 2.85% | 2.01% | 4.57% | -0.56% | -0.86% | 4.82% | 5.63% | 1.47% | 3.89% | 4.99%
19 | NC(=O)Cc1ccccc1Oc1nccc(-c2c(-c3ccc(F)cc3)ncn2C2CCNCC2)n1 | 2.07% | 2.62% | 2.58% | 0.99% | -0.11% | 0.75% | 5.68% | 4.2% | 6.05% | 2.51%
20 | CNC(=O)c1cncc(/C=C/c2c(C)cccc2C)c1 | 3.13% | 1.04% | 1.43% | 2.28% | 0.99% | -0.79% | 0.19% | -0.74% | -0.03% | 0.17%
21 | NC(=O)c1ccc(Oc2nccc(-c3c(-c4ccc(F)cc4)ncn3C3CCNCC3)n2)cc1 | 4.37% | 4.24% | 6.79% | 0.24% | 2.66% | -2.66% | 1.07% | -1.09% | 0.46% | -2.59%
22 | Cc1ccc(C(=O)NC2CCC2)cc1-c1ccc(C(=O)NCC2CC2)cc1 | 2.38% | 1.89% | 1.44% | 0.4% | 0.59% | 2.53% | 2.39% | 1.83% | 3.06% | 2.9%
23 | Fc1ccc(-c2ncn(C3CCNCC3)c2-c2ccnc(Oc3ccc(F)c(F)c3)n2)cc1 | 0.43% | 1.91% | 4.38% | -2.42% | -1.76% | -3.21% | 5.61% | 2.5% | 2.87% | 3.38%
24 | Clc1ccc(CNc2nccc(-c3cnn4ncccc34)n2)cc1 | 4.51% | 2.06% | 3.21% | 1.93% | 1.7% | 2.84% | 8.27% | 4.34% | 6.1% | 9.28%
25 | O=C(NCC1CC1)c1ccc(-c2cccc(C(=O)NC3CC3)c2)cc1 | 2.74% | 2.24% | 3.64% | 0.89% | 2% | -3.93% | 2.12% | 0.96% | 0.33% | 2.26%
26 | O=C1Nc2ccc(I)cc2C1=Cc1cc(Br)c(O)c(Br)c1 | 7.25% | 3.27% | 9.08% | 0.52% | 4.99% | 0.05% | -0.68% | 4.44% | 9.44% | 1.46%
27 | C[C@@H](Oc1cc(-n2cnc3ccc(OC4CCN(C)CC4)cc32)sc1C(N)=O)c1ccccc1Cl | 14.4% | 10.2% | 44.3% | -2.92% | 2.05% | 0.96% | 7.85% | 3.23% | 5.06% | 3.53%
28 | COc1ccc(C2=C(N3CCc4ccccc43)C(=O)NC2=O)cc1 | 4.72% | 4.35% | 7.01% | 0.45% | 0.33% | 3.53% | 3.47% | 3.04% | 3.92% | 3.58%
29 | CCc1cccc(CC)c1/C=C/c1cncc(C(=O)NC)c1 | 3.51% | 2.92% | 2.2% | 1.05% | 13.9% | 3.68% | 2.13% | 1.58% | 1.85% | 2.61%
30 | Cc1ccc(C(=O)NC(C)C)cc1-c1ccc(C(=O)NCC2CC2)cc1 | -3.85% | -3.04% | -1.11% | -0.94% | -2.57% | -1.72% | -3.38% | -3.25% | -2.4% | -2.08%
31 | O=C1Nc2ccccc2/C1=C/Nc1ccc(-n2cncn2)cc1 | 4.05% | 2.3% | 6.83% | -0.87% | -2.92% | 1.77% | 13.5% | 3.98% | 14.9% | 5.75%
32 | CN(C)c1ccc2c(c1)/C(=C/Nc1ccc(S(N)(=O)=O)cc1)C(=O)N2 | 3.56% | 2.54% | 15% | 0.96% | 0.42% | 8.69% | 34.9% | 1.42% | 10.6% | 1.57%
33 | NS(=O)(=O)c1ccc(N/N=C2\C(=O)Nc3ccc(C(=O)NCCCn4ccnc4)cc32)cc1 | 4.11% | 2.56% | 8.04% | -1.35% | -4.25% | 10.4% | 19.3% | 10.6% | 19% | 11.1%
34 | COc1ccc2cc(-c3c(-c4ccncc4)nc(-c4ccc(S(C)(=O)=O)cc4C)n3C)ccc2c1 | 3.89% | 3.49% | 3.21% | 0.37% | 0.96% | -2.73% | -3.07% | -2.23% | -0.36% | -2.52%
